RmlCD inh mix: inhibitors of RmlC and RmlD coupled enzymes | inhibition, % at 5.5 µM | RmlC/RmlD coupled enzyme inhibition, 384-well mixture HTS | 110,000 tested, 0.39% active; in the data active means inhibition above about 30%, passing the limit was not always enough; inconclusive means no clear call, values can overlap the other calls
HIV RNase H inh-1: blocks HIV-1 RNase H cleavage of RNA/DNA duplex. inhibition, % at 10 µM. RT-RNase H RNA/DNA duplex cleavage, fluorescence. P04585. AID 565. 65,000 tested, 1.9% active; in the data active means inhibition above about 50%
HIV RNase H inh-2: confirmation of HIV-1 reverse transcriptase RNase H inhibitors; shares compounds with HIV RNase H inh-1; Recombinant RT RNase H, fluorescent RNA/DNA duplex cleavage; inhibition, % at 10 µM; 1,000 tested, 39% active; AID 651; in the data active means inhibition above about 48%; inconclusive means no clear call, values can overlap the other calls
The depositor's hits bear a star; ? = inconclusive; · = no result shown. The full list was thinned out, with hits kept by preference.

SMILES | RmlCD inh mix | HIV RNase H inh-1 | HIV RNase H inh-2
COc1ccc(CC(=O)Nc2ccc(-c3noc(-c4cccc(OC)c4)n3)cc2)cc1 | 6.6 | 79.1* | 62.4*
OCCN1CCN(C(=S)c2ccc(Cl)c(Cl)c2)CC1 | 5.1 | 92.9* | 66.1*
CN(C(=S)NC(=O)CCCOc1ccc(Cl)cc1Cl)c1ccccc1 | 8.1 | · | ·
CCSc1nnc(NC(=O)C2Cc3ccccc3CN2C(=O)c2ccco2)s1 (configuration not stated) | -4.9 | 53.3* | ?
NC(CO)C(=O)NNCc1ccc(O)c(O)c1O (configuration not stated) | -8.1 | 29.9 | 31.8
Cc1noc(C)c1C(=O)NCCCN1CCCC1=O | 6.3 | -5.5 | ·
O=C(O)/C=C/c1ccc(Cn2ccnc2)cc1 | 2.6 | · | ·
Cc1ccc(C)n1-c1ccc(C(=O)NCC2CCCO2)cc1 (configuration not stated) | 25.9 | -6.6 | ·
O=C(c1ccccc1CCc1ccccc1)N1CCOCC1 | -10.5 | -8.8 | ·
O=C(Nc1ccc(S(=O)(=O)NC2CCCC2)cc1)c1cnccn1 | -0.3 | -7.1 | ·
COCCN1CSC(=S)N(Cc2ccco2)C1 | 3.9 | 62.9* | -8.3
Cc1c(C(=O)NC2=NCCS2)oc2ccccc12 | 7.9 | -17.4 | ·
O=c1cc(-c2ccccc2)c2ccc(O)c(CN3CCCCC3)c2o1 | 4.1 | -1.4 | ·
Cn1cccc1-c1nc2ccc(NC(=O)c3cccs3)cc2[nH]1 | -5.5 | 0.2 | ·
COc1cc(OC)c(C2CC(=O)N3CN(C)CSC3=C2C#N)cc1OC (configuration not stated) | -10.8 | 76.0* | 56.7*
COC(=O)c1ccc2c(=O)n(Cc3ccco3)c(SCC(=O)Nc3ccccc3Cl)nc2c1 | 10.1 | 86.5* | 67.1*
O=C(Nc1ccc(Cl)cn1)C1CCCN1S(=O)(=O)c1ccccc1 (configuration not stated) | 1.4 | 3.2 | ·
COc1cc(/C=C/C(=O)O)ccc1O | -11.5 | · | ·
COc1ccccc1N1CSC2=C(C#N)C(c3ccc(SC)cc3)CC(=O)N2C1 (configuration not stated) | -1.9 | 81.2* | 55.2*
COc1ccc(-n2nc(C(=O)NCC(=O)NCC3CCCO3)c3ccccc3c2=O)cc1Cl (configuration not stated) | 12.8 | · | ·
Cc1ccc(-c2noc(CCC(=O)NCCN3CCc4ccccc4C3)n2)cc1 | 13.1 | -5.7 | ·
CCOC(=O)c1[nH]c2ccc(OC)cc2c1NC(=O)C(C)N1CCC2(CC1)OCCO2 (configuration not stated) | 27.2 | 3.4 | ·
C/C(=N\NC(=O)CN1CCOCC1)C(C)(C)C | 8.6 | · | ·
N#CC1=C(N)N(c2ccc(Br)cc2)C2=C(C(=O)CCC2)C1c1cccnc1 (configuration not stated) | · | -23.8 | ·
Cc1ccc2c(c1C)NC(C(=O)O)C1CC=CC21 (configuration not stated) | 1.5 | 96.0* | 68.7*
SMILES | RmlCD inh mix | HIV RNase H inh-1 | HIV RNase H inh-2
O=S(=O)(c1ccc(Oc2ccc(Cl)cc2)c(S(=O)(=O)N2CCCCC2)c1)N1CCCCC1 | 9.4 | · | ·
CC(=O)N(Cc1cc(=O)[nH]c2ccccc12)c1cccc(C)c1 | 7.3 | 81.7* | 67.1*
CCC1S/C(=N/C(=O)NC2CCCCC2)NC1=O (configuration not stated) | -5.0 | · | ·
Cc1cc(C)cc(NC(=O)C2CCCN(c3nccc(C)n3)C2)c1 (configuration not stated) | 8.0 | -5.2 | ·
CCCC(=O)Nc1sc2c(c1C#N)CCCC2 | -3.8 | 5.5 | ·
CCN1CCN(C(C)C(=O)Nc2c(C)n(C)n(-c3ccccc3)c2=O)CC1 (configuration not stated) | 9.7 | · | ·
COc1ccc2c(c1)S/C(=C\C(=O)c1ccncc1)N2C | -8.6 | 66.6* | 19.3
CC(=O)c1cccc(NC(=O)c2cc(-c3ccc(C)cc3)on2)c1 | -13.6 | 52.3* | 56.8*
Cc1c(NC(=O)c2ccc3c(c2)OCO3)cccc1-c1nc2ccccc2o1 | -2.2 | 3.5 | ·
CC1CC(C)(C)NC(=S)S1 (configuration not stated) | -7.5 | 78.5* | 51.9*
Cc1ccc(NC(=O)CSc2nnc(-c3ccco3)c(-c3ccco3)n2)cc1 | -5.6 | 96.8* | 27.7
CC1CC(C)CN(C2CCN(Cc3cccnc3)CC2)C1 (configuration not stated) | 2.7 | · | ·
Cc1ccc2c(c1)N(Cc1ccncc1)C(=O)C(C)O2 (configuration not stated) | 0.1 | -10.8 | ·
C/C(Cn1nc([N+](=O)[O-])cc1C)=N\NC(=O)c1cccc(Br)c1 | 8.1 | · | ·
Cc1oc2c(C)c3oc(=O)c4c(c3cc2c1C)CCC4 | -7.5 | -6.1 | ·
COC(=O)CSc1ccccc1C(=O)OC | 22.1 | -15.3 | ·
O=C(Nc1ccc2nc(-c3ccc(Br)o3)[nH]c2c1)c1cccs1 | -0.4 | 71.4* | 1.8
COc1ccccc1NC(=O)c1nc[nH]c1C(=O)Nc1ccccc1OC | -5.4 | 82.9* | 41.5
COC(=O)c1ccc(NC(=O)CSc2nnc(C(C)NC(=O)c3ccccc3Cl)n2C)cc1 (configuration not stated) | 6.9 | · | ·
COc1ccc(N(C(=O)c2ccc(Cl)cc2)C2=CC3CCC(C2)N3C)cc1 (configuration not stated) | 10.8 | · | ·
O=c1c2ccccc2sn1-c1ccccc1 | 8.1 | · | ·
Cc1cc(-c2nn3c(-c4ccccc4)nnc3s2)c2ccccc2n1 | -9.8 | 82.1* | 62.7*
CCOc1ccc(/C(O)=C2/C(=O)C(=O)N(CCCn3ccnc3)C2c2cccs2)cc1Cl (configuration not stated) | 5.6 | 5.1 | ·
COc1ccc(C2=NOC(C)(c3nnc(-c4ccccc4)o3)C2)cc1 (configuration not stated) | -10.8 | · | ·
Cc1cc(C)c2c(=O)n(CC(=O)N3CCC(N4CCCCC4)CC3)sc2n1 | 8.0 | 83.4* | 58.3*
SMILES | RmlCD inh mix | HIV RNase H inh-1 | HIV RNase H inh-2
Cn1c(=O)c2ncn(CC(=O)Nc3cccc(-c4nc5ccccc5s4)c3)c2n(C)c1=O | 8.3 | · | ·
COc1ccccc1-c1noc(CCC(=O)Nc2ccccc2Cl)n1 | 7.0 | 7.8 | ·
COC(=O)c1ccc2c(c1)N(Cc1nc(-c3ccc(Cl)cc3)oc1C)C(=O)C1CCCN21 (configuration not stated) | · | 77.8* | 96.0*
O=C(Nc1nc(-c2ccco2)c(-c2ccco2)s1)C1CC(=O)N(c2ccc3c(c2)OCCO3)C1 (configuration not stated) | -5.1 | 74.5* | -0.3
Cc1cc(C)c2oc(-c3ccc(Cl)c(NC(=O)c4ccc(C#N)cc4F)c3)nc2c1 | · | 90.5* | 73.0*
CCOC(=O)c1sc(-c2ccccc2)cc1N | -58.5 | -8.4 | ·
COc1nc(-c2ccccc2)ccc1-c1noc(-c2ccccc2)n1 | -5.0 | 0.0 | ·
CC1(O)c2ccccc2C(=O)N1CCc1ccccc1F (configuration not stated) | -10.7 | 89.1* | 16.0
c1ccc2c(c1)ncn2Cc1nnc2sc(-c3ccc4c(c3)OCO4)nn12 | 4.9 | 69.2* | 61.1*
CCOC(=O)c1c(C)[nH]c(C(=O)CSc2nnc(CC(C)c3ccccc3)o2)c1C (configuration not stated) | -4.1 | 71.9* | ?
CC(C)Oc1ccc2c3c(c(=O)oc2c1)CCC3 | 0.6 | -30.0 | ·
CCC(C)NC(=O)c1ccccc1NS(=O)(=O)c1ccc(OC)c(OC)c1 (configuration not stated) | -5.1 | -3.4 | ·
Cc1ccc(-c2nc3s/c(=C\c4ccco4)c(=O)n3n2)cc1 | 0.4 | -14.7 | ·
COc1ccc(Nc2nnc(SCc3cc([N+](=O)[O-])cc4c3OCOC4)s2)cc1 | 9.0 | · | ·
COCC(=O)N(C)c1nnc(-c2ccc([N+](=O)[O-])cc2)s1 | 9.7 | · | ·
Cc1ccc(NC(=O)Cn2nnc(C(=O)Nc3ccc(C)c(C)c3)c2N)cc1 | -17.5 | 67.4* | 58.7*
O=C(Nc1ccc2oc(-c3ccncc3)nc2c1)c1cccs1 | -0.4 | -3.1 | ·
